Where “and” joins values, the source holds several entries; their conditions need not be identical. Equal entries are not always repeated. Out of some 5,500 compounds screened, about 2,000 (36%) were called active. Inconclusive results (about 18%) are left out. No stated cut-off is given here; in the data, active means normalized growth mostly below about 0.91 (no sharp cut-off); inconclusive means no clear call, values can overlap the other calls; inactive means mostly above about 0.92. Some of the results follow.
Experiment: chemical genetic growth profiling, strain panel (AID 1159580);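 further: tested at 20 µM; growth read once vehicle control cultures reached saturation at 30 °C; 1 = growth at the plate median or of vehicle wells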
Details: S. cerevisiae deletion strains, growth OD

Measured: normalized growth

CC1CCC(NC(=O)N(CCCl)N=O)CC1 (stereo not drawn)
inactive: locus YBL061C, strain skt5, stronger effect = lower value 0.965 | locus YBR021W, strain FUR4, stronger effect = lower value 1.02 | locus YBR229C, strain ROT2, stronger effect = lower value 0.998 | locus YCL029C, strain bik1, stronger effect = lower value 1.01 | locus YDL005C, strain med2, stronger effect = lower value 0.952 | locus YDL035C, strain GPR1, stronger effect = lower value 0.946 | locus YDL040C, strain nat1, stronger effect = lower value 0.983 | locus YDL074C, strain BRE1, stronger effect = lower value 0.874 | locus YDL101C, strain DUN1, stronger effect = lower value 0.995 | locus YDL134C, strain PPH21, stronger effect = lower value 0.995 | locus YDL185W, strain tfp1, stronger effect = lower value 1.01 | locus YDL192W, strain arf1, stronger effect = lower value 1 | locus YDR069C, strain doa4, stronger effect = lower value 0.958 | locus YDR101C, strain arx1, stronger effect = lower value 0.99 | locus YDR150W, strain NUM1, stronger effect = lower value 0.998 | locus YDR162C, strain NBP2, stronger effect = lower value 0.968 | locus YDR195W, strain ref2 0.994 | locus YDR297W, strain sur2, stronger effect = lower value 0.951 | locus YDR318W, strain mcm21, stronger effect = lower value 0.979 | locus YDR335W, strain msn5, stronger effect = lower value 0.933 | locus YDR388W, stronger effect = lower value 1.01 | locus YEL061C, strain CIN8, stronger effect = lower value 0.992 | locus YER110C, stronger effect = lower value 1.01 | locus YER111C, strain swi4, stronger effect = lower value 0.961 | locus YER155C, strain BEM2, stronger effect = lower value 1 | locus YER167W, strain BCK2, stronger effect = lower value 0.938 | locus YGL078C, strain dbp3, stronger effect = lower value 0.957 | locus YGL086W, strain mad1, stronger effect = lower value 0.937 | locus YGL167C, strain pmr1, stronger effect = lower value 0.98 | locus YGL248W, strain PDE1, stronger effect = lower value 1 | locus YGR135W, strain pre9, stronger effect = lower value 0.935 | locus YGR252W, strain gcn5, stronger effect = lower value 0.993 | locus YHR030C, strain SLT2, stronger effect = lower value 0.991 and 0.89 | locus YHR079C, strain IRE1 (second series), stronger effect = lower value 1 | locus YHR079C, strain IRE1, stronger effect = lower value 0.866 | locus YHR094C, strain hxt1, stronger effect = lower value 1.01 | locus YHR129C, strain ARP1, stronger effect = lower value 0.974 | locus YHR200W, strain rpn10, stronger effect = lower value 0.982 | locus YIL066C, strain RNR3, stronger effect = lower value 0.949 | locus YIL073C, strain SPO22, stronger effect = lower value 1.02 | locus YIR030C, strain dcg1, stronger effect = lower value 0.995 | locus YJL095W, strain BCK1, stronger effect = lower value 0.928 and 0.908 | locus YJL134W, strain LCB3, stronger effect = lower value 0.997 | locus YJL154C, strain vps35, stronger effect = lower value 0.975 | locus YJL168C, strain set2, stronger effect = lower value 1.01 | locus YJL187C, strain SWE1 (second series), stronger effect = lower value 1 | locus YJR066W, strain TOR1, stronger effect = lower value 0.894 | locus YKL009W, strain mrt4, stronger effect = lower value 0.921 | locus YKL068W, stronger effect = lower value 0.983 | locus YKL160W, strain elf1, stronger effect = lower value 0.914 | locus YKL190W, strain CNB1, stronger effect = lower value 0.996 | locus YLL001W, strain dnm1, stronger effect = lower value 0.929 | locus YLR039C, strain RIC1, stronger effect = lower value 0.771 | locus YLR058C, strain SHM2, stronger effect = lower value 0.995 | locus YLR102C, strain apc9, stronger effect = lower value 1.01 | locus YLR113W, strain HOG1, stronger effect = lower value 0.902 | locus YLR262C, strain YPT6, stronger effect = lower value 0.656 | locus YLR268W, strain sec22, stronger effect = lower value 0.894 | locus YLR330W, strain CHS5, stronger effect = lower value 0.977 | locus YLR342W, strain FKS1 (second series), stronger effect = lower value 0.991 | locus YLR370C, strain arc18, stronger effect = lower value 0.913 | locus YLR371W, strain rom2, stronger effect = lower value 0.941 | locus YLR384C, strain iki3, stronger effect = lower value 0.956 | locus YML016C, strain PPZ1, stronger effect = lower value 1 | locus YML032C, strain rad52, stronger effect = lower value 1.01 | locus YML124C, strain tub3, stronger effect = lower value 1 | locus YMR078C, strain ctf18, stronger effect = lower value 1 | locus YMR223W, strain ubp8, stronger effect = lower value 0.974 | locus YMR231W, strain pep5, stronger effect = lower value 0.981 | locus YMR307W, strain GAS1, stronger effect = lower value 0.721 | locus YNL067W, strain RPL9B, stronger effect = lower value 0.926 | locus YNL153C, strain GIM3, stronger effect = lower value 0.882 | locus YNL183C, strain NPR1, stronger effect = lower value 0.9 | locus YNL233W, strain BNI4, stronger effect = lower value 0.917 | locus YNL250W, strain rad50, stronger effect = lower value 0.94 | locus YNL271C, strain bni1, stronger effect = lower value 0.93 | locus YNL298W, strain CLA4, stronger effect = lower value 0.957 | locus YNL322C, strain KRE1, stronger effect = lower value 0.985 | locus YNR049C, strain mso1, stronger effect = lower value 0.939 | locus YNR052C, strain pop2, stronger effect = lower value 1.02 | locus YOL012C, strain htz1 0.346 | locus YOL147C, strain pex11, stronger effect = lower value 1 | locus YOR061W, strain CKA2, stronger effect = lower value 1 | locus YOR069W, strain VPS5, stronger effect = lower value 0.998 | locus YOR080W, strain dia2, stronger effect = lower value 0.988 | locus YOR136W, strain idh2, stronger effect = lower value 0.992 | locus YOR144C, strain elg1, stronger effect = lower value 0.998 | locus YOR231W, strain MKK1, stronger effect = lower value 0.89 | locus YOR316C, strain cot1, stronger effect = lower value 1 | locus YPL256C, strain CLN2, stronger effect = lower value 0.855 | locus YPR119W, strain clb2, stronger effect = lower value 1 | locus YPR141C, strain kar3, stronger effect = lower value 0.979 | locus YPR163C, strain tif3, stronger effect = lower value 0.964 | locus YPR167C, strain met16, stronger effect = lower value 0.999
active: locus YAL021C, strain ccr4, stronger effect = lower value 0.899 | locus YAL026C, strain drs2, stronger effect = lower value 0.24 | locus YAL030W, strain snc1, stronger effect = lower value 0.796 | locus YBR009C, strain hhf1, stronger effect = lower value 0.244 | locus YBR023C, strain chs3, stronger effect = lower value 0.876 | locus YBR171W, strain sec66, stronger effect = lower value 0.68 | locus YBR231C, strain swc5, stronger effect = lower value 0.755 | locus YBR279W, strain paf1, stronger effect = lower value 0.863 | locus YCL011C, strain gbp2, stronger effect = lower value 0.095 | locus YCL016C, strain dcc1, stronger effect = lower value 0.703 | locus YCL061C, strain MRC1, stronger effect = lower value 0.335 | locus YCL069W, strain vba3, stronger effect = lower value 0.834 | locus YCR088W, strain abp1, stronger effect = lower value 0.182 | locus YDR001C, strain nth1, stronger effect = lower value 0.678 | locus YDR137W, strain rgp1, stronger effect = lower value 0.718 | locus YDR159W, strain sac3, stronger effect = lower value 0.852 | locus YDR334W, strain swr1, stronger effect = lower value 0.187 | locus YDR392W, strain spt3, stronger effect = lower value 0.126 | locus YDR502C, strain sam2, stronger effect = lower value 0.859 | locus YEL003W, strain gim4, stronger effect = lower value 0.0715 | locus YEL037C, strain rad23, stronger effect = lower value 0.865 | locus YEL061C, strain CIN8 (second series), stronger effect = lower value 0.339 | locus YER015W, strain faa2, stronger effect = lower value 0.593 | locus YER016W, strain bim1, stronger effect = lower value 0.895 | locus YER155C, strain BEM2 (second series), stronger effect = lower value 0.112 | locus YFR010W, strain ubp6, stronger effect = lower value 0.85 | locus YGL173C, strain kem1, stronger effect = lower value 0.895 | locus YGL227W, strain vid30, stronger effect = lower value 0.07 | locus YGL240W, strain doc1, stronger effect = lower value 0.8 | locus YGL253W, strain hxk2, stronger effect = lower value 0.771 | locus YHR013C, strain ard1, stronger effect = lower value 0.578 | locus YHR027C, strain rpn1, stronger effect = lower value 0.695 | locus YHR142W, strain chs7, stronger effect = lower value 0.476 | locus YIL125W, strain kgd1, stronger effect = lower value 0.929 | locus YJL092W, strain hpr5, stronger effect = lower value 0.644 | locus YJL095W, strain BCK1 (second series), stronger effect = lower value 0.887 | locus YJL115W, strain asf1, stronger effect = lower value 0.622 | locus YJL129C, strain trk1, stronger effect = lower value 0.196 | locus YJL164C, strain tpk1, stronger effect = lower value 0.545 | locus YJL166W, strain qcr8, stronger effect = lower value 0.427 | locus YJR043C, strain POL32, stronger effect = lower value 0.662 | locus YKL085W, strain MDH1 (second series), stronger effect = lower value 0.912 | locus YKL085W, strain MDH1, stronger effect = lower value 0.912 | locus YKR001C, strain vps1, stronger effect = lower value 0.841 | locus YKR026C, strain gcn3, stronger effect = lower value 0.225 | locus YKR091W, strain srl3, stronger effect = lower value 0.81 | locus YLL026W, stronger effect = lower value 0.289 | locus YLL041C, strain sdh2, stronger effect = lower value 0.657 | locus YLR027C, strain aat2, stronger effect = lower value 0.344 | locus YLR221C, strain rsa3, stronger effect = lower value 0.0809 | locus YLR258W, strain gsy2, stronger effect = lower value 0.728 | locus YLR262C, strain YPT6 (second series), stronger effect = lower value 0.635 | locus YLR320W, strain mms22, stronger effect = lower value 0.232 | locus YLR342W, strain FKS1, stronger effect = lower value 0.819 | locus YLR357W, strain rsc2, stronger effect = lower value 0.549 | locus YLR418C, strain cdc73, stronger effect = lower value 0.554 | locus YML120C, strain ndi1, stronger effect = lower value 0.128 | locus YMR058W, strain fet3, stronger effect = lower value 0.216 | locus YMR125W, strain sto1, stronger effect = lower value 0.0911 | locus YMR129W, stronger effect = lower value 0.0909 | locus YMR205C, strain PFK2, stronger effect = lower value 0.728 | locus YNL071W, strain lat1, stronger effect = lower value 0.0878 | locus YNL209W, strain ssb2, stronger effect = lower value 0.798 | locus YNL248C, strain rpa49, stronger effect = lower value 0.0991 | locus YNL307C, strain MCK1, stronger effect = lower value 0.89 | locus YNL322C, strain KRE1 (second series), stronger effect = lower value 0.121 | locus YOR001W, strain rrp6, stronger effect = lower value 0.084 | locus YOR070C, strain gyp1, stronger effect = lower value 0.658 | locus YOR083W, strain WHI5, stronger effect = lower value 0.598 | locus YOR106W, strain vam3, stronger effect = lower value 0.598 | locus YOR184W, strain ser1, stronger effect = lower value 0.161 | locus YOR265W, strain rbl2, stronger effect = lower value 0.894 | locus YOR270C, strain vph1, stronger effect = lower value 0.503 | locus YOR290C, strain snf2, stronger effect = lower value 0.853 | locus YPL051W, strain arl3, stronger effect = lower value 0.816 | locus YPL078C, strain atp4, stronger effect = lower value 0.878 | locus YPL106C, strain sse1, stronger effect = lower value 0.823 | locus YPL240C, strain hsp82, stronger effect = lower value 0.795 | strain wtn01, stronger effect = lower value 0.858

Reference: PubChem BioAssay AID1159580 (chemical genetic matrix, 2015)
